This is one part of a sample in which hits are shown more often than they occur.
HTT aggregate – reduces HttQ103-GFP aggregates in PC12 cells; PC12 HttQ103-GFP aggregates, Acumen cytometry, 40 h; Potency, µM (series often up to 46.1 µM), most hits filed as inhibitors; 220,000 compounds, 1.1% hits; note: nearly all actives have a fitted effect of over 60% in size
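Read-out: GFP aggregate count by laser scanning cytometer (488 nm excitation, 500-530 nm emission, 1–25 µm objects >6 SD above background). Cells: PC12, inducible HTTex1-Q103-GFP, 100 nM tebufenozide; compounds titrated.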
HTT ATP protect – Huntington cell model cytoprotection by ATP luminescence; PC12 HTT-Q103 induced, cytoprotection, ATP luminescence, 40 h; Potency, µM (top dose mostly 56.4 µM), most hits filed as activators; 230,000 compounds, 0.14% hits; AID 1471; note: nearly all actives have a fitted effect of over 45% in size
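Cells were plated at 1500 per well in phenol red-free DMEM with 5% equine and 5% calf serum. Tebufenozide (100 nM final) and compounds were added, then ATPlite reagent, and luminescence was read.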
PNC assembly inh – inhibitors of perinucleolar compartment assembly. activity change (PNC), negative = inhibition, % at 10 µM. 140,000 compounds, 3.1% hits. PC3M PTB-GFP, PNC prevalence imaging, 16 h; hits give low values;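 active = readout at or below -70, meaning at least 70% loss of cells showing the perinucleolar compartment, a nuclear body marking cancer cells; inconclusive = readout between -30 and a set limit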
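PC3M cells stably expressing PTB-GFP, 750–1000 cells/well, treated 16 h at 37 °C with compound (23 nl of library stock), in duplicate. After paraformaldehyde fixation and Hoechst stain, imaged at 20x; PNC prevalence scored by image analysis.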
Of the large screens only hits and unclear results are named; the others gave an inactive call. Unless noted, calls come from the whole dose curve; as a rule, active = well fitted curve in the direction sought with a large enough effect; inconclusive = small, poorly fitted or top-dose-only effect, or another doubt; inactive = no such curve, though single readings can be large; an effect the other way counts as inactive or inconclusive.

COc1cccc(C2CC(=O)Nc3cc4c(cc32)OCCO4)c1OC(C)C (configuration not stated)	none
CCCOc1cccc(NC(=O)c2c(-c3ccccc3)noc2C)c1	HTT aggregate 6.3µM
COC(=O)c1ccc(NC(CC(C)C)C(=O)OC)c([N+](=O)[O-])c1 (configuration not stated)	PNC assembly inh -119
CCOC(=O)Cc1csc(NC(=O)c2c(-c3ccccc3)noc2C)n1	PNC assembly inh inconclusive
O=C(O)/C=C\c1ccccc1Oc1cccc(Cl)c1	none (no result: PNC assembly inh)
O=C(COc1cccc(Br)c1)N/N=C1\CCCc2ccccc21	none (no result: PNC assembly inh)
Cc1ccc(S(=O)(=O)NC(C(=O)O)c2ccccc2)cc1 (configuration not stated)	none (no result: PNC assembly inh)
C=CCOc1nc2c(c(=O)n(C)c(=O)n2C)n1C	none
CC(C)OC(=O)CSc1nc(N)c(C#N)c(-c2cccs2)c1C#N	none
Cc1cccc(OCc2nnc(SCC(=O)N3c4ccccc4CC3C)n2C)c1C (configuration not stated)	PNC assembly inh inconclusive
CCC(C)c1ccc(NC(=O)C2CCN(c3ccc(C(F)(F)F)cn3)CC2)cc1 (configuration not stated)	PNC assembly inh inconclusive
CN1/C(=C/C=N/n2cnnc2)C(C)(C)c2ccccc21	PNC assembly inh inconclusive
Cc1csc(=O)n1CC(=O)OCc1cccc2ccccc12	PNC assembly inh -100.0
COc1ccc(Cl)cc1NC(=O)COC(=O)CCNC(C)=O	PNC assembly inh inconclusive
CCOCCCNCc1cn(-c2ccc(F)cc2F)nc1-c1ccccc1C	none (no result: PNC assembly inh)
CCCn1c(SCC(=O)c2ccc(OC)c(OC)c2)nc2c1c(=O)n(C)c(=O)n2C	none
Cn1c(=O)c(/C(N)=N/OC(=O)c2ccccc2)cn(-c2ccccc2)c1=O	none (no result: PNC assembly inh)
CC(C)NC(=O)C1CCCN(S(C)(=O)=O)C1 (configuration not stated)	none
CCOC(=O)c1cnc(SCc2nc(N)nc(Nc3ccccc3)n2)nc1N	PNC assembly inh -123
O=C(c1cccc(Br)c1)N1CCCC1	none
O=C(CN1CC(c2ccccc2)CC1=O)OCc1cccc(Br)c1 (configuration not stated)	HTT ATP protect inconclusive
Cc1cc(C)n(CC(=O)N2c3ccccc3Sc3ccc(C(F)(F)F)cc32)n1	PNC assembly inh -113 (no result: HTT ATP protect)
COc1ccc(NC(=O)NCCN2C(=O)C3C4C=CC(C4)C3C2=O)cc1 (configuration not stated)	PNC assembly inh -82.0
CCC(C(=O)O)C1OC(C(C)C(O)C(C)C(=O)C(CC)C2OC3(C=CC(O)C4(CCC(C)(C5CCC(O)(CC)C(C)O5)O4)O3)C(C)CC2C)C(C)CC1C (configuration not stated)	HTT aggregate 1.78µM (no result: PNC assembly inh)
CN1/C(=C/C(=O)c2cccs2)Sc2ccccc21	none
NC(=O)c1c(-c2ccc(Cl)cc2Cl)csc1NC(=O)Cc1ccccc1	HTT aggregate 11µM
O=C(Cn1c(C(=O)N2CCN(C3CCCC3)CC2)cc2sccc21)c1ccccc1	PNC assembly inh -122
Cc1cc(C)cc(C(=O)OCC(=O)Nc2cccc(S(=O)(=O)NC3=NCCCCC3)c2)c1	PNC assembly inh -96.0
Cc1cc(C)c2c(=O)[nH]c(SCC(=O)N3CCOCC3)nc2n1	none (no result: PNC assembly inh)
CCN(CC)CCC(=O)N1c2ccccc2Sc2ccc(C(F)(F)F)cc21	none (no result: PNC assembly inh)
CCOC(=O)C1=C(C)N=C2SC(C)C(=O)N2C1c1ccc(OC(C)=O)c(OC)c1 (configuration not stated)	PNC assembly inh -100
COc1cc(C(Nc2ccccn2)c2ccc3ccc(C)nc3c2O)cc(OC)c1O (configuration not stated)	HTT ATP protect inconclusive
Fc1cccc(CCN2C(=S)NC[C@@H]2CC2CCCCC2)c1	HTT aggregate inconclusive (no result: PNC assembly inh)
Cc1cc2cc(CN(CCCO)S(=O)(=O)c3cccc4nsnc34)c(=O)[nH]c2cc1C	none
CCOC(=O)c1ccc(NCCOC)c([N+](=O)[O-])c1	none (no result: PNC assembly inh)
COC(=O)c1c(NC(=O)c2nn(C)cc2Cl)sc2c1CCCC2	PNC assembly inh -92.3
Cc1cc(-c2cc(-c3ccccc3)on2)nc(NCC2CC2)n1	none (no result: PNC assembly inh)
Cc1ccccc1NC(=S)NCCC(c1ccccc1)c1ccccc1	HTT aggregate inconclusive
Cc1ccc(/C=N/Nc2ccc3ccccc3n2)o1	HTT aggregate 12.6µM (no result: PNC assembly inh)
O=C(Cn1c(CC(=O)N2CCOCC2)nc2ccccc21)Nc1ccc2c(c1)OC(F)(F)O2	none
O=C(O)c1ccc(NS(=O)(=O)c2ccc3c(c2)C(=O)c2ccccc2C3=O)cc1	none (no result: PNC assembly inh)
O=C(NNC(=S)Nc1ccccc1)c1cccc(Br)c1	none
Nc1nn(-c2ccccc2)c(N)c1N=Nc1ccccc1F	PNC assembly inh inconclusive
O=C(NN=C(Cc1ccccc1)Cc1ccccc1)c1ccncc1	none (no result: PNC assembly inh)
CCCn1c(-c2ccc(F)cc2)n[nH]c1=S	PNC assembly inh -121.4
COc1ccc(C(NC(=O)C(C)C)c2ccc3cccnc3c2O)cc1 (configuration not stated)	none (no result: PNC assembly inh)
COC(=O)c1ccc(C(=O)OC)c(NC(=O)COC(=O)c2ccccc2OC)c1	HTT aggregate inconclusive, PNC assembly inh inconclusive

Assay outcomes: PubChem BioAssay, National Center for Advancing Translational Sciences (NCATS)
